{"source": "the supplement of paper PMC4022240", "binders": {"B1": {"name": "H4 16-28 K R H R Kac V L R D N I Q G (peptide)", "chain": "KRHRKVLRDNIQG"}, "B2": {"name": "H4 16-28 K R H R Kme3 V L R D N I Q G (peptide)", "chain": "KRHRKVLRDNIQG"}, "B3": {"name": "H4 8-19 K G L G K G G A Kac Rcit H R K (peptide)", "chain": "KGLGKGGAKRHRK"}, "B4": {"name": "H4 8-19 K G L G K G G A K Rcit H R K (peptide)", "chain": "KGLGKGGAKRHRK"}, "B5": {"name": "H4 16-28 K R H Rcit Kac V L R D N I Q G (peptide)", "chain": "KRHRKVLRDNIQG"}, "B6": {"name": "H4 8-19 K G L G K G G A Kac Rme2s H R K (peptide)", "chain": "KGLGKGGAKRHRK"}, "B7": {"name": "H4 8-19 K G L G K G G A K Rme H R K (peptide)", "chain": "KGLGKGGAKRHRK"}}, "test_in_all_cases": "peptide microarray binding signal (635 nm), min-max normalized on array (fraction of array maximum); higher = stronger binding", "key": {"[1]": {"target": "T1, HaloTag-ATRX ADD domain (163-292)", "T1 chain": "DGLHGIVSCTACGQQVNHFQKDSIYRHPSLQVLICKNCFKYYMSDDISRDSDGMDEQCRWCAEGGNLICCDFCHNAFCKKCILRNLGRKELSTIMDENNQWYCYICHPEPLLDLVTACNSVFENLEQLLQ", "in_short": "(§1)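 Arrays carried histone 13-mer peptide–cellulose conjugates printed in triplicate on nitrocellulose alongside a Cy3 tracer. After overnight blocking at 4°C, they were incubated for 1 h at 4°C with biotin-labelled HaloTag reader fusions (10 nM to 1 μM) plus streptavidin-Alexa Fluor 647, or with rabbit histone antibodies (1:10,000 to 1:2,000) plus anti-rabbit Alexa 647. Scanning on an Axon GenePix 4000B used 635 nm for signal and 532 nm for misprints. The binding signal reported is each triplicate's mean spot intensity after per-library min-max scaling.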"}, "[2]": {"target": "HaloTag-ING2 PHD (mouse Ing2 200-280)", "in_short": "as §1"}, "[3]": {"target": "anti-H3K4me3 antibody ab8580", "in_short": "as §1"}, "[4]": {"target": "anti-H3K9me3 antibody ab8898", "in_short": "as §1"}, "[5]": {"details": "peptide region: H4 16-28, peptide modifications: H4K20ac, binder concentration: 1:2,000 dilution"}, "[6]": {"details": "peptide region: H4 16-28, peptide modifications: H4K20me3, binder concentration: 1:2,000 dilution"}, "[7]": {"details": "peptide region: H4 8-19, peptide modifications: H4K16ac H4R17cit, binder concentration: 1:2,000 dilution"}, "[8]": {"details": "peptide region: H4 8-19, peptide modifications: H4R17cit, binder concentration: 1:2,000 dilution"}, "[9]": {"details": "peptide region: H4 8-19, peptide modifications: H4R17cit, binder concentration: 1:10,000 dilution"}, "[10]": {"details": "peptide region: H4 16-28, peptide modifications: H4R19cit H4K20ac, binder concentration: 1:2,000 dilution"}, "[11]": {"details": "peptide region: H4 16-28, peptide modifications: H4R19cit H4K20ac, binder concentration: 1:10,000 dilution"}, "[12]": {"details": "peptide region: H4 8-19, peptide modifications: H4K16ac H4R17me2s, binder concentration: 1:2,000 dilution"}, "[13]": {"details": "peptide region: H4 8-19, peptide modifications: H4R17me1, binder concentration: 1:2,000 dilution"}, "[14]": {"details": "peptide region: H4 8-19, peptide modifications: H4R17me1, binder concentration: 1:10,000 dilution"}}, "note": "± gives the standard deviation."}
{"binder": "B1", "values": [{"measurement": "peptide microarray binding signal", "setting": "[1]; peptide region: H4 16-28, peptide modifications: H4K20ac, binder concentration: 500 nM", "value": "0.000524 ± 1.1e-05"}, {"measurement": "peptide microarray binding signal", "setting": "[2]; peptide region: H4 16-28, peptide modifications: H4K20ac, binder concentration: 100 nM", "value": "0.000354 ± 4.1e-06"}, {"measurement": "peptide microarray binding signal", "setting": "[3]; [5]", "value": "0.000529 ± 9.8e-05"}, {"measurement": "peptide microarray binding signal", "setting": "[4]; [5]", "value": "3.02e-05 ± 3.4e-07"}]}
{"binder": "B2", "values": [{"measurement": "peptide microarray binding signal", "setting": "[1]; peptide region: H4 16-28, peptide modifications: H4K20me3, binder concentration: 500 nM", "value": "0.000667 ± 3.7e-05"}, {"measurement": "peptide microarray binding signal", "setting": "[2]; peptide region: H4 16-28, peptide modifications: H4K20me3, binder concentration: 100 nM", "value": "7.09e-05 ± 1.5e-06"}, {"measurement": "peptide microarray binding signal", "setting": "[3]; [6]", "value": "0.000982 ± 0.00023"}, {"measurement": "peptide microarray binding signal", "setting": "[4]; [6]", "value": "1.51e-05 ± 1.7e-07"}]}
{"binder": "B3", "values": [{"measurement": "peptide microarray binding signal", "setting": "[1]; peptide region: H4 8-19, peptide modifications: H4K16ac H4R17cit, binder concentration: 500 nM", "value": "0.000476 ± 1.3e-05"}, {"measurement": "peptide microarray binding signal", "setting": "[2]; peptide region: H4 8-19, peptide modifications: H4K16ac H4R17cit, binder concentration: 100 nM", "value": "7.09e-05 ± 1.5e-06"}, {"measurement": "peptide microarray binding signal", "setting": "[3]; [7]", "value": "3.78e-05 ± 4.3e-07"}, {"measurement": "peptide microarray binding signal", "setting": "[4]; [7]", "value": 0}]}
{"binder": "B4", "values": [{"measurement": "peptide microarray binding signal", "setting": "[1]; peptide region: H4 8-19, peptide modifications: H4R17cit, binder concentration: 50 nM", "value": "0.0003448 ± 3.2e-06"}, {"measurement": "peptide microarray binding signal", "setting": "[1]; peptide region: H4 8-19, peptide modifications: H4R17cit, binder concentration: 500 nM", "value": "0.000381 ± 4e-06"}, {"measurement": "peptide microarray binding signal", "setting": "[2]; peptide region: H4 8-19, peptide modifications: H4R17cit, binder concentration: 10 nM", "value": "0.00191 ± 4e-05"}, {"measurement": "peptide microarray binding signal", "setting": "[2]; peptide region: H4 8-19, peptide modifications: H4R17cit, binder concentration: 100 nM", "value": "0.000354 ± 4.1e-06"}, {"measurement": "peptide microarray binding signal", "setting": "[3]; [8]", "value": "7.55e-05 ± 8.5e-07"}, {"measurement": "peptide microarray binding signal", "setting": "[3]; [9]", "value": "0.000685 ± 1.5e-05"}, {"measurement": "peptide microarray binding signal", "setting": "[4]; [8]", "value": "3.02e-05 ± 3.4e-07"}, {"measurement": "peptide microarray binding signal", "setting": "[4]; [9]", "value": 0}]}
{"binder": "B5", "values": [{"measurement": "peptide microarray binding signal", "setting": "[1]; peptide region: H4 16-28, peptide modifications: H4R19cit H4K20ac, binder concentration: 50 nM", "value": "0.00511 ± 4.9e-05"}, {"measurement": "peptide microarray binding signal", "setting": "[1]; peptide region: H4 16-28, peptide modifications: H4R19cit H4K20ac, binder concentration: 500 nM", "value": "0.00829 ± 0.00052"}, {"measurement": "peptide microarray binding signal", "setting": "[2]; peptide region: H4 16-28, peptide modifications: H4R19cit H4K20ac, binder concentration: 10 nM", "value": "0.00633 ± 0.0001"}, {"measurement": "peptide microarray binding signal", "setting": "[2]; peptide region: H4 16-28, peptide modifications: H4R19cit H4K20ac, binder concentration: 100 nM", "value": "0.0106 ± 0.00059"}, {"measurement": "peptide microarray binding signal", "setting": "[3]; [10]", "value": "0.000736 ± 6.2e-05"}, {"measurement": "peptide microarray binding signal", "setting": "[3]; [11]", "value": "0.00137 ± 1.3e-05"}, {"measurement": "peptide microarray binding signal", "setting": "[4]; [10]", "value": "0.0004832 ± 4.6e-06"}, {"measurement": "peptide microarray binding signal", "setting": "[4]; [11]", "value": "0.00196 ± 3.7e-05"}]}
{"binder": "B6", "values": [{"measurement": "peptide microarray binding signal", "setting": "[1]; peptide region: H4 8-19, peptide modifications: H4K16ac H4R17me2s, binder concentration: 500 nM", "value": "0.000286 ± 1.8e-05"}, {"measurement": "peptide microarray binding signal", "setting": "[2]; peptide region: H4 8-19, peptide modifications: H4K16ac H4R17me2s, binder concentration: 100 nM", "value": "0.000283 ± 5.7e-06"}, {"measurement": "peptide microarray binding signal", "setting": "[3]; [12]", "value": "5.66e-05"}, {"measurement": "peptide microarray binding signal", "setting": "[4]; [12]", "value": "1.51e-05 ± 1.7e-07"}]}
{"binder": "B7", "values": [{"measurement": "peptide microarray binding signal", "setting": "[1]; peptide region: H4 8-19, peptide modifications: H4R17me1, binder concentration: 50 nM", "value": "0.00987 ± 0.0027"}, {"measurement": "peptide microarray binding signal", "setting": "[1]; peptide region: H4 8-19, peptide modifications: H4R17me1, binder concentration: 500 nM", "value": "0.016 ± 0.0014"}, {"measurement": "peptide microarray binding signal", "setting": "[2]; peptide region: H4 8-19, peptide modifications: H4R17me1, binder concentration: 10 nM", "value": "0.00352 ± 6.8e-05"}, {"measurement": "peptide microarray binding signal", "setting": "[2]; peptide region: H4 8-19, peptide modifications: H4R17me1, binder concentration: 100 nM", "value": "0.00865 ± 0.00034"}, {"measurement": "peptide microarray binding signal", "setting": "[3]; [13]", "value": "0.00119 ± 0.0002"}, {"measurement": "peptide microarray binding signal", "setting": "[3]; [14]", "value": "0.00148 ± 8e-05"}, {"measurement": "peptide microarray binding signal", "setting": "[4]; [13]", "value": "0.00112 ± 4.3e-05"}, {"measurement": "peptide microarray binding signal", "setting": "[4]; [14]", "value": "0.00138 ± 1.4e-05"}]}
